# Source: PubChem
# In the library only some 2.4% were active in any assay of this set; here they are far more common.
# Cruzain Triton: inhibitors of Trypanosoma cruzi cruzain with detergent | P25779 | purified cruzain, Z-FR-AMC fluorescence, 0.01% Triton | Potency, µM, inactives show max response, negative = inhibition, hits mostly inhibitors | actives 0.43% (n = 200,000) | AID 1478;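 also: plate controls were neutral wells for no effect and buffer without enzyme for full effect; nearly all actives have a fitted effect of over 40% in size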
# Target sequence (P25779 123-467 limits assumed): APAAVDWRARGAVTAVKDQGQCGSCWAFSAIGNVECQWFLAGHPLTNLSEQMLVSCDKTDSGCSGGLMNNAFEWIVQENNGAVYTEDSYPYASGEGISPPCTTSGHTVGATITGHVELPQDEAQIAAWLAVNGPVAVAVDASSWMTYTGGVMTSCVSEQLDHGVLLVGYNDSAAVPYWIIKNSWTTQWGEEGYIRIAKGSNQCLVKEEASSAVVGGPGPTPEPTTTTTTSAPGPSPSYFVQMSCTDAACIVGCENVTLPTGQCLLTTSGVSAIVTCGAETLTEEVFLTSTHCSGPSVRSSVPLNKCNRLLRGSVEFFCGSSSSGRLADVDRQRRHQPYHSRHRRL
#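 Detergent-containing arm of a paired screen for aggregation-based inhibition: 0.01% Triton X-100 present. Cruzain at 1.5 nM cleaved 2 uM Z-FR-AMC at pH 5.5 with 5 mM DTT; AMC fluorescence gain over 60 s measured activity.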
# Cruzain inh noDet: inhibitors of Trypanosoma cruzi cruzain without detergent | P25779 | purified cruzain, Z-FR-AMC fluorescence, no detergent | Potency, µM, for the others: max response, negative = inhibition, usual class: inhibitors | actives 2.3% (n = 200,000) | AID 1476;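 also: plate controls were enzyme without inhibitor for no effect and buffer without enzyme for full effect; nearly all actives have a fitted effect of over 40% in size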
#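 Detergent-free condition (0.00005% Triton X-100) in acetate buffer pH 5.5 with DTT. 1.5 nM enzyme and compound were pre-mixed 15 min, then 2 uM Z-FR-AMC substrate added; reaction progress from fluorescence change between first and third reads (60 s).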
# * marks the source's active call; other numbers are inactive results; ? = inconclusive; ! = a repeat was not active. Calls follow the shape of the dose curve; as a rule, active = well fitted curve in the direction sought with a large enough effect; inconclusive = small, poorly fitted or top-dose-only effect, or another doubt; inactive = no such curve, though single readings can be large; an effect the other way counts as inactive or inconclusive. Potency is read from the fitted curve at half-maximal effect.
SMILES,Cruzain Triton,Cruzain inh noDet
CCS(=O)(=O)Nc1ccc(-c2cn3c(C)csc3n2)cc1,-2%,-19%
Cc1cccc(C)c1NC1=NC(=S)N(c2ccccc2)C12CCOC(C)(C)C2 (configuration not stated),1%,-5%
COC(=O)c1ccc(C(NC(=O)OCc2ccccc2)/C(F)=C/[C@@H](C)C(=O)NCc2ccc(-c3ccccc3)cc2)cc1 (some centres not stated),2%,10µM*
CCOC(=O)C1=C(N)n2c(s/c(=C/c3ccco3)c2=O)=C(C(=O)OC)C1c1ccco1 (configuration not stated),-2%,13µM*
COc1ccc(-c2cnnc(N/N=C/c3ccc(O)c(O)c3)n2)cc1,-11%,-5%
Cc1ccccc1Nc1c(-c2ccc(Br)cc2O)nc2sccn12,-4%,20µM*
O=C(/C=C\c1ccc2c(c1)OCO2)Nc1c2c(nn1-c1ccc(Cl)cc1)CSC2,-5%,25µM*
COc1cc([N+](=O)[O-])ccc1NC(=O)N1CCC2(CC1)Nc1ccccc1-n1cccc12,-2%,25µM*
CS(=O)(=O)Nc1ccc(Cc2noc(-c3ccc4[nH]cc(CCN)c4c3)n2)cc1,-2%,32µM*
COc1cccc(S(=O)(=O)NCc2ccc(C(=O)Nc3ccc(Cl)c(Cl)c3)cc2)c1,-1%,?
Cc1ccccc1NC1=C/C(=N\S(=O)(=O)c2cccs2)c2ccccc2C1=O,-5%,?
CC(=O)Nc1nonc1-c1nc2ccccc2n1Cc1ccccc1,-5%,-11%
CCOC(=O)c1sc(N/N=C/c2ccccc2)nc1C,-6%,?
COc1ccc(C2=C(C)C(=O)N(Cc3ccc(C(=O)Nc4ccc(C)c(C)c4)cc3)S2(=O)=O)cc1,-3%,7.9µM*
CCOC(=O)C(Cc1ccccc1)C(=O)Nc1ccccc1C (configuration not stated),2%,4%
O=C(Nc1cccc(-c2nc3ccccc3[nH]2)c1)c1ccco1,-7%,-10%
Cc1ccc(Cn2ccc(NC(=O)c3cc(-c4ccc(Br)cc4)on3)n2)cc1,3%,4µM*
COc1cc2c(cc1NC(=O)COC(=O)C(CCSC)NC(=O)c1ccccc1Cl)oc1ccccc12 (configuration not stated),?,25µM*
NC(=O)c1ccc[n+](Cc2ccccc2)c1,0%,-5%
[O-]/C(=C(\C(=S)Nc1cccc2ccccc12)[n+]1ccccc1)c1ccc2c(c1)OCCO2,-6%,13µM*
CCc1ccccc1NC(=O)N[C@H](C(=O)O)C(C)C,-2%,7%
Cc1ccc(C(C)C)c(OC(C)C(=O)NCC2(N(C)C)CCCCC2)c1 (configuration not stated),5%,-12%
COc1ccc([N+](=O)[O-])cc1NS(=O)(=O)c1ccccc1,-7%,0%
Cc1c(C(=O)NC(=S)Nc2ccc(NC(=O)c3cccs3)cc2)oc2ccccc12,-2%,13µM*
COc1ccc(C(=O)c2coc3ccc(O)c(CN4CCCC4)c23)cc1,-3%,-7%
SMILES,Cruzain Triton,Cruzain inh noDet
COc1cccc(-c2ccc(C#N)c(SCC(=O)NCCc3cccc(Cl)c3)n2)c1,-4%,32µM*
Cc1ccccc1-c1nc(-c2ccc(NC(=O)c3cccs3)cc2)no1,3%,?
O=C(N/N=C/C=C/c1ccccc1)c1cc2c(ccc3ccccc32)o1,?,10µM*
CCOc1ccc(NC(=O)CCC(=O)O)cc1,2%,5%
Cc1cccc(NC(=O)c2ccc(-c3ccccc3)s2)c1,-10%,-22%
Cc1ccc(CNc2nc3ccccc3n3nnnc23)cc1,2%,32µM*
O=C(C1=C[C@@H]2[C@H]3C(=O)N(c4ccc(Cl)cc4)C(=O)[C@H]3[C@@H](C(=O)c3ccc(Cl)cc3)N2C=C1)c1ccccc1,-6%,7.9µM*
Cc1cc(=O)n(CNC(=O)c2ccccc2)c(=S)[nH]1,0%,9%
Cc1nc2c(-c3ccc(F)cc3)c(C)nn2c(C)c1CCC(=O)N1CCC(Cc2ccccc2)CC1,-3%,?
COc1cc([N+](=O)[O-])ccc1NC(=O)CC1SC(=Nc2ccc(F)cc2)N(CCC2=CCCCC2)C1=O (configuration not stated),-4%,10µM*
COc1cccc(C(=O)Nc2ccc3nc(SCC(=O)N4CCc5ccccc54)sc3c2)c1,-3%,13µM*
CCC1CCCCN1Cc1nc2c(c(=O)n(C)c(=O)n2C)n1Cc1ccccc1 (configuration not stated),-4%,9%
Nc1nc(SCC(=O)NCc2ccc(F)cc2)[nH]c(=O)c1NC(=O)c1ccc(Cl)cc1,2%,25µM*
O=c1ccn(Cc2ccccc2)c(=O)n1Cc1ccccc1,-4%,3%
COc1cc(NC(=S)NC(=O)c2c(OC)cccc2OC)ccc1NC(=O)c1cccs1,-7%,-14%
Cc1cccc(NC(=O)CSc2nc3ccc(NC(=O)c4ccccc4)cc3s2)c1,-2%,-27%
Cc1cccc(Oc2sc(C(=O)c3ccccc3)c(N)c2C#N)c1C,-6%,?
CC(C)c1ccc(/C=C/C(=O)NC2CCCCC2)cc1,-2%,8%
CCCc1nnc2n1N=C(c1ccc(OC)c(OC)c1)CS2,-5%,9%
O=C(Oc1cccc2ccccc12)c1cc(Cl)nc2ccccc12,-7%,-26%
CCC(=O)N1CCN(c2nc3ccccc3s2)CC1,-3%,-2%
Cc1ccc(S(=O)(=O)C(C#N)c2nc3ccccc3nc2N2CCCCC2)cc1 (configuration not stated),-13%,-7%
CCCOc1ccc(/C=N/Nc2cccc([N+](=O)[O-])c2)c(O)c1,-5%,?
CCn1c(CC(=O)Nc2ccc(C)c(Cl)c2)nnc1SCC(=O)Nc1nc(C)cs1,9%,?
Cc1cccc(C2=NN(c3ccc(Br)cc3)[C@@H](C(=O)N3CCOC3=O)[C@@H]2c2ccccc2)c1,-10%,18µM*
SMILES,Cruzain Triton,Cruzain inh noDet
Fc1ccc(C(c2nnnn2CCc2ccccc2)N2CCCc3ccccc32)cc1 (configuration not stated),-1%,?
c1ccc(CN=C2NN=C(c3cc4ccccc4o3)CS2)cc1,-16%,?
COC(=O)CC/C(O)=C1/C(=N)CC(C)(C)CC1=O,2%,0%
CC1CCN(S(=O)(=O)c2ccc3nc(Nc4ccc(C#N)cc4)ccc3c2)CC1,-6%,32µM*
Cc1cccc(CN(CC(=O)N/N=C/c2ccco2)S(=O)(=O)c2ccc(Cl)cc2)c1,-3%,17%
CC(=O)Nc1ccc(NC(=O)c2ccc3c(c2)N(Cc2cccc(Cl)c2)C(=O)c2ccccc2S3(=O)=O)cc1,-5%,-20%
CC(=O)c1c(C)n([O-])c2ccc(C)cc2[n+]1=O,0%,1.6µM*
Cc1nnc(SCCN2CCOCC2)n1-c1cccc(Cl)c1,10%,1%
C[C@@H]1C(c2ccccc2)=NN(c2ccccc2)[C@H]1C(=O)N1CCOC1=O,-2%,-2%
O=C(NNC(=O)c1cc2cc3ccccc3nc2s1)c1cccc(C(F)(F)F)c1,-10%,25µM*
